# Measurements reported in PubChem BioAssay (Tox21).
# Inconclusive results are not listed. Active and inactive are the calls of the source. Unless noted, calls follow the shape of the dose curve; as a rule, active = well fitted cell-killing curve with a large enough effect in the repeat runs (not every such curve was filed as active); inconclusive = weak or mixed curves, or effect the other way; inactive = no such curve, though single readings can be large or run the other way.
# Molecular target: Nuclear receptor subfamily 1 group I member 3 (Homo sapiens) (UniProt Q14994)
# Assay: qHTS assay to identify small molecule agonists of the constitutive androstane receptor (CAR) signaling pathway (AID 1224839; active = well fitted curve in the direction sought with a large enough effect in the repeat runs; an effect the other way counts as inactive or inconclusive;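 also: HepG2 cells stably carrying human CAR and a CYP2B6 luciferase reporter; nearly all actives have a fitted effect of over 15% in size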)
# Conditions: HepG2 hCAR CYP2B6-luciferase, agonist mode, 24 h; series mostly up to 92.4 µM; activation: at the top concentration
# How it was run: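 Readout: firefly luciferase luminescence via ONE-Glo. System: HepG2 double-stable for hCAR and CYP2B6-2.2kb. Conditions: 15-point compound titration, PK11195 at 0.75 uM final, 24 h incubation.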
# % is scaled to controls: 0 for no effect and ±100 for the full control effect.
# Nuclear receptor subfamily 1 group I member 3 (Homo sapiens), sequence (Q14994 whole entry, looked up): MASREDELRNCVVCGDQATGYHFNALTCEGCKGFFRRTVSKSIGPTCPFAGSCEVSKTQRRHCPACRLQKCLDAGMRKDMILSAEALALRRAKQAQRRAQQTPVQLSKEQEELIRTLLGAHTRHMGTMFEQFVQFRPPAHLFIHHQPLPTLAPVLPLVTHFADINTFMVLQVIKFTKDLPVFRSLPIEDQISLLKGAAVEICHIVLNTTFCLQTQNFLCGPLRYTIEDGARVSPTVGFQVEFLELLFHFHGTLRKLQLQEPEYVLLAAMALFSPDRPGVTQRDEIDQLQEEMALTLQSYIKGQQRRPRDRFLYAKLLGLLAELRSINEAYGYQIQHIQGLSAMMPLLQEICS
row,Structure (SMILES),activation
1,CC(CC(=O)O)CC(C)(C)C (centres undefined),1.75% (inactive)
2,CC(=O)OC(C)c1ccccc1 (centres undefined),-3.61% (inactive)
3,CCCCC(CC)COC(=O)c1ccccc1 (centres undefined),7.69% (inactive)
4,CCOc1ccc(NC(=O)OC(C)C)cc1OCC,-1.75% (inactive)

# System: not listed separately
# Assay: qHTS assay to identify small molecule antagonists of the estrogen related receptor signaling pathway with the pleiotropic PPARgamma coactivator (PGC) from Tox21 10K library - cell viability counter screen (AID 1224840); also: nearly all actives have a fitted effect of over 40% in size
# Conditions: PGC/ERR reporter cells viability, CellTiter-Fluor, 17.5 h; series mostly up to 92.4 µM; viability change, negative = cytotoxic: at the top concentration
# How it was run: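 Fluorescence read-out of CellTiter-Fluor viability reagent, added after cells had been exposed to compound in DMSO for 17.5 h at 37 C; 30 min development at 37 C/5% CO2. Cells: PGC/ERR line, 2,000/well.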
row,Structure (SMILES),"viability change, negative = cytotoxic"
1,CC(CC(=O)O)CC(C)(C)C (centres undefined),-0.825% (inactive)
2,Nc1ccc(/C=C/c2ccc(N)cc2S(=O)(=O)O)c(S(=O)(=O)O)c1,2.38% [at 0.349 µM] (inactive)
3,COc1ccc(NS(=O)(=O)c2ccc(N)cc2)nn1,5.86% [at 42.5 µM] (inactive)
4,CCCCCCCCCCCCC1CO1 (centres undefined),2.69% (inactive)
5,CC(C)C(=O)c1ccccc1,-0.373% (inactive)
6,CC(Cl)COP(=O)(OCC(C)Cl)OCC(C)Cl (centres undefined),-8.13% (inactive)
7,CN(C)CCOCCN(C)CCO,-0.378% (inactive)
8,CC(C)(CO)[C@@H](O)C(=O)NCCCO,12.4% [at 42.5 µM] (inactive)
9,CC(=O)OC(C)c1ccccc1 (centres undefined),0.628% (inactive)
10,C=CCOCC(CO)(COCC=C)COCC=C,8.45% [at 42.5 µM] (inactive)
11,Cc1ncc([N+](=O)[O-])n1CC(O)CCl (centres undefined),14.8% [at 42.5 µM] (inactive)
12,CCCCC(CC)COC(=O)c1ccccc1 (centres undefined),-0.602% (inactive)
13,CCN(CCO)c1cccc(C)c1,0.105% (inactive)
14,CN=C(NC#N)NCCSCc1csc(N=C(N)N)n1,4.88% [at 42.5 µM] (inactive)
15,CC1CCC(C(C)(C)S)C(=O)C1 (centres undefined),-0.0601% (inactive)
16,O=CN1CCOCC1,3.78% (inactive)
17,CCCCCCCCCCCCCCCCCCN(C)C,12.4% [at 42.5 µM] (inactive)

row,Structure (SMILES),"viability change, negative = cytotoxic"
1,O=C(O)CCNC(=O)c1ccccc1,0.671% [at 42.5 µM] (inactive)
2,COc1ccc(OC)c(NC(=O)CC(C)=O)c1,0.392% (inactive)
3,O=C(CN1CCN(Cc2ccc3c(c2)OCO3)CC1)N1c2ccccc2Sc2ccccc21,-1.55% [at 42.5 µM] (inactive)
4,O=C(O)c1ccccc1C(=O)Nc1ccc(S(=O)(=O)Nc2nccs2)cc1,0.289% [at 42.5 µM] (inactive)
5,O=c1[nH]c(=O)c2ccccc2o1,-2.57% [at 42.5 µM] (inactive)
6,CCC1COC(=O)O1 (centres undefined),9.67% (inactive)
7,C=CCOc1cc(Cl)ccc1C(=O)NCCN(CC)CC,14.8% [at 42.5 µM] (inactive)
8,Cc1cccc(NC(=S)N(C)C)c1,-3% (inactive)
9,O=C(COCCOCCOCC(=O)Nc1c(I)cc(I)c(C(=O)O)c1I)Nc1c(I)cc(I)c(C(=O)O)c1I,11.4% [at 42.5 µM] (inactive)
10,C=CCOc1c(Br)cc(Br)cc1Br,0.311% (inactive)
11,NC(=O)NC(=O)Cc1ccccc1,8.7% [at 42.5 µM] (inactive)
12,FC(F)(F)/C(=N\OCC1OCCO1)c1ccc(Cl)cc1,3.19% (inactive)
13,CCOc1ccc(NC(=O)OC(C)C)cc1OCC,5.4% (inactive)
14,CC(=O)/C=C/c1ccco1,-6.47% (inactive)
15,CCCCCCCCC(=O)OCC,0.223% (inactive)
16,CCCCCCCCCCCCCCCCI,-0.222% [at 19 µM] (inactive)

# System: not listed separately
# Assay: qHTS assay to identify small molecule antagonists of the estrogen related receptor signaling pathway with the pleiotropic PPARgamma coactivator (PGC) from Tox21 10K library (AID 1224841; call rule not given here; also: actives are mostly falling curves and most rising ones were filed inactive; nearly all actives have a fitted effect of over 50% in size)
# Conditions: PGC/ERR reporter cell line, ONE-Glo luciferase, 18 h; series mostly up to 92.4 µM; activity, negative = inhibition: at the top concentration
# How it was run: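 Luminescence read-out (One-Glo luciferase reagent, 30 min at room temperature) from PGC/ERR cells exposed to DMSO-dissolved test compounds for 18 h at 37 C; cells, 2,000 per well, had been preincubated 6 h before compound transfer.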
row,Structure (SMILES),"activity, negative = inhibition"
1,COc1ccc(NS(=O)(=O)c2ccc(N)cc2)nn1,3.34% [at 42.5 µM] (inactive)
2,CC(C)C(=O)c1ccccc1,-13.1% (inactive)
3,CCCCCCCCCCC,-14.2% (inactive)
4,CC(Cl)COP(=O)(OCC(C)Cl)OCC(C)Cl (centres undefined),-22% (inactive)
5,CN(C)CCOCCN(C)CCO,-8.48% (inactive)
6,CC(C)(CO)[C@@H](O)C(=O)NCCCO,3.55% [at 42.5 µM] (inactive)
7,C=CCOCC(CO)(COCC=C)COCC=C,9.09% [at 42.5 µM] (inactive)
8,Cc1ncc([N+](=O)[O-])n1CC(O)CCl (centres undefined),7.61% [at 42.5 µM] (inactive)
9,CCN(CCO)c1cccc(C)c1,-19.7% (inactive)
10,CN=C(NC#N)NCCSCc1csc(N=C(N)N)n1,15.6% [at 42.5 µM] (inactive)
11,CC1CCC(C(C)(C)S)C(=O)C1 (centres undefined),-2.48% (inactive)
12,O=CN1CCOCC1,1.94% (inactive)
13,CCCCCCCCCCCCCCCCCCN(C)C,-2.4% [at 42.5 µM] (inactive)
14,O=C(O)CCNC(=O)c1ccccc1,0.556% [at 42.5 µM] (inactive)
15,O=c1[nH]c(=O)c2ccccc2o1,1.16% [at 42.5 µM] (inactive)
16,CCC1COC(=O)O1 (centres undefined),12.6% (inactive)
17,Cc1cccc(NC(=S)N(C)C)c1,-7.98% (inactive)
18,O=C(COCCOCCOCC(=O)Nc1c(I)cc(I)c(C(=O)O)c1I)Nc1c(I)cc(I)c(C(=O)O)c1I,-17.3% [at 42.5 µM] (inactive)
19,C=CCOc1c(Br)cc(Br)cc1Br,1.17% (inactive)
20,NC(=O)NC(=O)Cc1ccccc1,3.39% [at 42.5 µM] (inactive)
21,CC(=O)/C=C/c1ccco1,0.391% (inactive)
22,CCCCCCCCC(=O)OCC,3.62% (inactive)
23,CCCCCCCCCCCCCCCCI,-7.26% [at 19 µM] (inactive)

# System: not listed separately
# Assay: qHTS assay to identify small molecule agonists of the estrogen related receptor signaling pathway with the pleiotropic PPARgamma coactivator (PGC) from Tox21 10K library (AID 1224842; active = well fitted curve in the direction sought with a large enough effect in the repeat runs; an effect the other way counts as inactive or inconclusive; also: nearly all actives have a fitted effect of over 15% in size)
# Conditions: PGC/ERR reporter cell line, luciferase ONE-Glo, 18 h; series mostly up to 92.4 µM; activation: at the top concentration
# How it was run: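 PGC/ERR reporter cells (NTP line) were seeded 2,000 per well, rested 6 h at 37 C/5% CO2, then pin-dosed with compounds in DMSO for 18 h at 37 C; luciferase read by One-Glo luminescence after 30 min at room temperature.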
row,Structure (SMILES),activation
1,COc1ccc(NS(=O)(=O)c2ccc(N)cc2)nn1,0.927% [at 42.5 µM] (inactive)
2,CC(C)C(=O)c1ccccc1,-5.65% (inactive)
3,CCCCCCCCCCC,-5.02% (inactive)
4,CC(Cl)COP(=O)(OCC(C)Cl)OCC(C)Cl (centres undefined),-6.65% (inactive)
5,CN(C)CCOCCN(C)CCO,-2.63% (inactive)
6,CC(C)(CO)[C@@H](O)C(=O)NCCCO,1.08% [at 42.5 µM] (inactive)
7,C=CCOCC(CO)(COCC=C)COCC=C,2.82% [at 42.5 µM] (inactive)
8,Cc1ncc([N+](=O)[O-])n1CC(O)CCl (centres undefined),2.17% [at 42.5 µM] (inactive)
9,CCN(CCO)c1cccc(C)c1,-6.09% (inactive)
10,CN=C(NC#N)NCCSCc1csc(N=C(N)N)n1,4.99% [at 42.5 µM] (inactive)
11,CC1CCC(C(C)(C)S)C(=O)C1 (centres undefined),-0.836% (inactive)
12,O=CN1CCOCC1,0.592% (inactive)
13,Cc1c(C(C)C)c(=O)n(-c2ccccc2)n1C,-7.79% [at 42.5 µM] (inactive)
14,CCCCCCCCCCCCCCCCCCN(C)C,-0.598% [at 42.5 µM] (inactive)
15,O=C(O)CCNC(=O)c1ccccc1,0.154% [at 42.5 µM] (inactive)
16,O=c1[nH]c(=O)c2ccccc2o1,0.329% [at 42.5 µM] (inactive)
17,CCC1COC(=O)O1 (centres undefined),3.9% (inactive)
18,Cc1cccc(NC(=S)N(C)C)c1,-2.46% (inactive)
19,O=C(COCCOCCOCC(=O)Nc1c(I)cc(I)c(C(=O)O)c1I)Nc1c(I)cc(I)c(C(=O)O)c1I,-4.61% [at 42.5 µM] (inactive)
20,C=CCOc1c(Br)cc(Br)cc1Br,0.361% (inactive)
21,NC(=O)NC(=O)Cc1ccccc1,0.94% [at 42.5 µM] (inactive)
22,CC(=O)/C=C/c1ccco1,0.128% (inactive)
23,CCCCCCCCC(=O)OCC,1.27% (inactive)
24,CCCCCCCCCCCCCCCCI,-1.58% [at 19 µM] (inactive)
